Compound activity: PubChem, National Center for Advancing Translational Sciences (NCATS)
PLK1 PBD block: blocks phosphopeptide binding to human PLK1 polo-box domain; P53350; Plk1 PBD binding of FITC phosphopeptide, fluorescence polarization; Potency, µM, inactives show max response, negative = inhibition, most hits filed as inhibitors; 360,000 compounds, 2.8% hits; AID 720504; also: series mostly up to about 57 µM; nearly all actives have a fitted effect of over 65% in size
Sfp inh: blocks B. subtilis Sfp PPTase activity; Q9F4F7; Biochemical Sfp PPTase activity, qHTS; Potency, µM, for the others: largest response in the series, negative = inhibition, actives largely listed as inhibitors; 310,000 compounds, 3.5% hits; AID 1490;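 also: the enzyme is Sfp with the accession as filed and its product quenches rhodamine fluorescence; 0% = enzyme reaction without inhibitor and -100% = no enzyme wells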
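Buffer: 50 mM Hepes-Na pH 7.6, 10 mM MgCl2, 0.01% Nonidet P-40, 0.01% BSA. Enzyme 15 nM, pre-exposed to compound 15 min; substrates then added and fluorescence change tracked over 30 min.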
RORg inh: ROR gamma (mouse) transcription inhibition | 310,000 compounds, 5.4% hits | Potency, µM (titrated, usually from 53.6 µM), without a hit: at the highest dose activity change, negative = inhibition, most hits filed as inhibitors | AID 2551 | Drosophila S2 Gal4-RORgamma UAS-luciferase reporter, 20 h | P51450; also: nearly all actives have a fitted effect of over 60% in size
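Luminescence from a UAS-regulated Photinus luciferase reporter in stably transfected Drosophila Schneider cells is measured; decreased signal marks ROR gamma inhibition. Fusion expression is induced by 700 uM copper sulfate for 20 hr.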
ALDH1A1 inh: blocks purified human ALDH1A1 activity; P00352; 220,000 compounds, 7.3% hits; AID 1030; Purified ALDH1A1, NADH fluorescence, propionaldehyde substrate; Potency, µM (series often up to 75.3 µM), without a hit: top-dose activity, negative = inhibition, actives largely listed as inhibitors; active = well fitted inhibition curve with a large enough effect, not every such curve was filed as active; inconclusive = small, poorly fitted or top-dose-only effect, or another doubt; inactive = no such curve, though single readings can be large or run the other way;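 also: plate controls were no enzyme wells and a reference inhibitor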
Target sequence (P00352 whole entry, looked up): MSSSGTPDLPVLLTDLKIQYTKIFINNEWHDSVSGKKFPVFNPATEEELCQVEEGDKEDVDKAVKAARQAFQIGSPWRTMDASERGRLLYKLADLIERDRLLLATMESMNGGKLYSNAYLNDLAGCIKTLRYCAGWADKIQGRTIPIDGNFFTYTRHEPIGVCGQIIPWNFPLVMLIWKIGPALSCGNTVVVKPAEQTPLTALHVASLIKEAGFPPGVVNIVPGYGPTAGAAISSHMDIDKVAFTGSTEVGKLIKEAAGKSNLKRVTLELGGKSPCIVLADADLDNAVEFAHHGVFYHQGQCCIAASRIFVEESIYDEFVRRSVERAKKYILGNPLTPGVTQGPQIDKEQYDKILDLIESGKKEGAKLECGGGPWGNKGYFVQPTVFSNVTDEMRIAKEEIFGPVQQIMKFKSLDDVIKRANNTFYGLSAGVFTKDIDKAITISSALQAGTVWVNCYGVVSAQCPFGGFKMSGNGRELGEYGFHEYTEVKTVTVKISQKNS
VP16 counter: inhibits Gal4-VP16 luciferase reporter, ROR gamma counter-screen. Drosophila S2 Gal4-VP16 UAS-luciferase, luminescence, 20 h. Potency, µM (doses to about 53.6 µM), inactives show at the highest dose activity, negative = inhibition, hits mostly inhibitors. 310,000 compounds, 3.5% hits. AID 2546;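 also: Gal4-VP16 expression switched on by copper sulfate through the metallothionein promoter; nearly all actives have a fitted effect of over 50% in size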
An asterisk follows results filed as active; ? = inconclusive; · = no result shown; ! = not active in a repeat; [ ] = remark or other dose. Rows were chosen to be rich in hits. Some 12% of all compounds tested hit in one or more screens of this group. Unless noted, calls follow the shape of the dose curve; as a rule, active = well fitted curve in the direction sought with a large enough effect; inconclusive = small, poorly fitted or top-dose-only effect, or another doubt; inactive = no such curve, though single readings can be large; an effect the other way counts as inactive or inconclusive. Unless noted, % is scaled to controls: 0 for no effect and ±100 for the full control effect; potency is read from the fitted curve at half-maximal effect.

SMILES	PLK1 PBD block	Sfp inh	RORg inh	ALDH1A1 inh	VP16 counter
O=CNCc1nc2ccccc2n1CCCc1ccccc1	-6%	18%	7%	·	2%
COC(=O)N[C@@H](CCc1ccccc1)[C@]1(C(=O)OC)CCCC1=O	·	8%	-14%	2%	1%
Cc1ccc(NC(=O)c2c([N+](=O)[O-])c(C(C)(C)C)nn2C)cc1	-5%	19%	18%	15%	3%
CCCn1c(SCc2ccccc2)nc2c1c(=O)[nH]c(=O)n2C	?	-6%	12%	?	10%
COc1ccc(N2C(=O)CCC(C(=O)Nc3cccc(C)n3)C2c2ccc(OC)c(OC)c2)cc1 (stereo not drawn)	?	7%	31%	22µM*	-10%
CC(C)OCCCNc1ncc2c(n1)CC(c1ccc(N(C)C)cc1)CC2=O (stereo not drawn)	-3%	-3%	6%	8.9µM*	-1%
N/C(=N\c1nc2ccccc2o1)NC(=O)c1ccccc1Br	8%	16%	0.89µM*	?	-32%
COc1ccccc1Cn1c(=S)[nH]c2ccc(F)cc2c1=O	-23%	9%	16µM*	·	11µM*
CC(=O)c1c(C)[nH]c(C(=O)CN2C(=O)NC(CCc3ccccc3)C2=O)c1C (stereo not drawn)	1%	4%	9%	0%	3%
NC(=O)c1c(N)sc2c1CCCC2	24µM*	25µM*	-4%	13µM*	5%
Cc1ccc(OCC(=O)NNC(=O)c2ccc(NC(=O)C3CC3)cc2)c(C)c1	-6%	5%	?	·	-1%
CCCCNC(=O)c1ccccc1C(=O)NCCCC	5.3µM*	21%	-12%	13%	-2%
Cc1ccc(-c2ccc(C3C4C=CCC(C)C4C(=O)N3Cc3ccccc3)c(F)c2)cc1 (stereo not drawn)	·	?	-1%	·	-5%
CCOC(=O)[C@H]1[C@H]2COc3ccc(Cl)cc3[C@@H]2N2C(=O)[C@@H](C)NC(=O)[C@@]12C	-17%	·	·	·	·
CCCCN(C=O)c1c(CC)nc2c(OCc3ccc(Cl)cc3Cl)cccn12	0%	·	·	·	·
Cc1cnc(NC(=O)c2cc3c(C)nn(-c4ccccc4)c3s2)s1	-8%	-12%	0.89µM*	?	1.1µM*
Cc1ccc2cc(C3CC(c4ccco4)=NN3S(C)(=O)=O)c(Cl)nc2c1 (stereo not drawn)	-10%	?	36%	18µM*	4%
CC(=O)Nc1ccc2cnn(C(C)=O)c2c1	3%	·	·	·	·
CC(=O)c1ccc(OCC(O)CN2CCN(Cc3ccc4c(c3)OCO4)CC2)cc1 (stereo not drawn)	27µM*	89µM*!	0%	4%	-1%
O=C1CNc2ccc(C(=O)N3CCN(c4ccccn4)CC3)cc2N1	24µM*	12%	-23%	·	-3%
Cc1cccc(Nc2nc(N3CCCCC3)nc(N3CCCCC3)n2)c1	-5%	15%	33%	6%	-9%
CCCOc1ccc(N2C(=O)C3ON(c4ccccc4)C(CCC)C3C2=O)cc1 (stereo not drawn)	-4%	5%	-6%	18µM*	6%
CCOC(=O)C1CCCN(C(=O)CC(C)c2ccccc2)C1 (stereo not drawn)	-8%	16%	9%	?	-14%
Cc1ccc(C=C(C#N)C(=O)c2ccccc2)cc1	1.9µM*	·	·	·	·
COC(=O)c1ccc(C(=O)OC)c(NC(=S)N2CC(C)CC(C)C2)c1 (stereo not drawn)	-12%	-10%	11µM*	?	14%
SMILES	PLK1 PBD block	Sfp inh	RORg inh	ALDH1A1 inh	VP16 counter
CCNc1ncc2nc(-c3cccc(C#N)c3)c(=O)n(CCC#N)c2n1	·	4%	2%	?	-9%
Cc1cccc(C(=O)N/N=C/c2ccccn2)c1	-8%	45µM*	6.3µM*	14%	14µM*
NS(=O)(=O)c1ccc(NC(=S)NC(=O)c2ccc(Br)o2)cc1	21µM*	56µM*	-21%	?	-18%
COCCN1C(=O)c2ccccc2C1c1nnnn1Cc1ccccc1 (stereo not drawn)	-5%	·	·	·	·
Brc1cc2[nH]cnc2c2ccccc12	-28%	?	10%	14µM*	-1%
COc1cccc(N2CC(C(=O)Nc3nnc(SCC(=O)NCc4ccco4)s3)CC2=O)c1 (stereo not drawn)	?	50µM*	-12%	·	-4%
Cc1cc(C(=O)CN2C(=O)c3cccc(N)c3C2=O)c(C)n1Cc1cccs1	3.4µM*	-3%	?	?	?
O=C(C(Cl)Cl)N1CCN(Cc2ccc3c(c2)OCO3)CC1	1%	10%	-31%	·	2%
COCCn1c(=O)c(-c2ccccc2)nc2cnc(Nc3cccc(OC)c3)nc21	·	22%	27%	5%	-2%
N/C(=N\OC(=O)c1ccc(Cl)cc1Cl)c1ccccc1	-4%	-12%	5µM*	-5%	?
CCc1ccc(-c2cn3nc(C)c(C)nc3n2)cc1	-9%	19%	7.1µM*	2.8µM*	?
CC(C)C(=O)Nc1nnc(NC(=S)Nc2ccccc2)s1	?	-7%	0.56µM*	?	2.8µM*
O=C(COc1ccc([N+](=O)[O-])cc1)Nc1ccc2c(c1)nc1n2CCOC1	3µM*	4%	-12%	·	0%
Cc1cc(OCC(=O)Nc2ccc3oc(=O)ccc3c2)ccc1Cl	2%	-13%	16%	·	3%
COc1ccc(C(=O)Nc2nc(N3C(=O)c4ccccc4C3=O)n(-c3ccccc3)n2)cc1	-6%	?	-34%	6%	1%
COCCn1c(SCC(=O)NC(=O)NC(C)(C)C)nc2ccccc21	0%	14%	-23%	7%	-5%
CCCSc1nc2c([nH]1)c(=O)n(C)c(=S)n2C	-1%	·	·	·	·
CCOc1ccc(NC(=O)CN2CCN(c3ccc(F)cc3)CC2)cc1	1%	11%	5%	·	-6%
O=C(Nc1ccc2c(c1)nc1n2CCN(C2CCCCC2)C1)NC1CCCCC1	·	-2%	-29%	?	-14%
CCc1nc2ccc(C(=O)NCc3ccccc3OC)cn2c1N(CC)CCOC	-1%	·	·	·	·
CC(=O)N1CC=CC1(CC(C)C)C(=O)NCC1CC1 (stereo not drawn)	·	4%	30%	-6%	26%
CC(C)C(=O)NC(=O)C1CCCN1C(=O)/C=C/c1ccccc1 (stereo not drawn)	·	30%	5%[10 µM]	-1%[13.5 µM]	4%[10 µM]
CCCCN1CC(COC)Oc2cccc(F)c2S1(=O)=O (stereo not drawn)	-6%	·	·	·	·
c1cc2c(cc1-c1cnc3n1CCC3)OCCO2	-1%	15%	?	?	?
Cc1c(N=Cc2cccs2)c(=O)n(-c2ccccc2)n1C	-2%	7%	7%	?	5%
CC(C)c1ccc(NC(=S)NN2CCN(C)CC2)cc1	5%	8%	11µM*	13%	14%
O=C1Nc2cc(Cl)cnc2N2CCCC12 (stereo not drawn)	30µM*	50µM*	18%	?	-2%
O=C(NCc1cc(Cl)cc(Cl)c1)c1ccc2sc([C@H]3C[C@H](O)[C@@H](CO)O3)nc2c1	-2%	·	·	·	·
